Only some compounds are listed: those with a hit (about 10% of all), similar ones and a draw of the others.
KB-V1 MDR tox: kills drug-selected multidrug resistant KB-V1 cells | AID 1347076 | 3.4% of 400,000 active | Potency, µM (series often up to 46.1 µM), hits mostly cytotoxic | KB-V1 MDR cells viability, CellTiter-Glo, 72 h; further: on the % scale 0 is the no-effect control and ±100 the full control effect; nearly all actives have a fitted effect of over 60% in size
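Potencies derive from concentration-effect curves fitted to normalized luminescence (CellTiter-Glo) of KB-V1 cells treated for 72 h at 37 degrees C in phenol-red-free DMEM containing 10% FBS.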
KB-3-1 tox: kills parental KB-3-1 adenocarcinoma cells; KB-3-1 viability, CellTiter-Glo ATP luminescence, 72 h; Potency, µM (titrated, usually from 46.1 µM), actives largely listed as cytotoxic; 1.4% of 400,000 active; further: on the % scale 0 is the no-effect control and ±100 the full control effect; nearly all actives have a fitted effect of over 60% in size
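Viability of parental KB-3-1 cells, measured by CellTiter-Glo luminescence, followed a 72 h incubation at 37 °C with pinned compounds in phenol-red-free DMEM containing 10% FBS.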
RORg inh: blocks mouse ROR gamma transcriptional activity | P51450 | 5.4% of 310,000 active | AID 2551 | Drosophila S2 Gal4-RORgamma UAS-luciferase reporter, 20 h | Potency, µM (series often up to 53.6 µM), inactives show at the highest dose activity change, negative = inhibition, most hits filed as inhibitors; further: on the % scale 0 is the no-effect control and ±100 the full control effect; nearly all actives have a fitted effect of over 60% in size
Target sequence (P51450 whole entry, looked up, the tested form may be a part): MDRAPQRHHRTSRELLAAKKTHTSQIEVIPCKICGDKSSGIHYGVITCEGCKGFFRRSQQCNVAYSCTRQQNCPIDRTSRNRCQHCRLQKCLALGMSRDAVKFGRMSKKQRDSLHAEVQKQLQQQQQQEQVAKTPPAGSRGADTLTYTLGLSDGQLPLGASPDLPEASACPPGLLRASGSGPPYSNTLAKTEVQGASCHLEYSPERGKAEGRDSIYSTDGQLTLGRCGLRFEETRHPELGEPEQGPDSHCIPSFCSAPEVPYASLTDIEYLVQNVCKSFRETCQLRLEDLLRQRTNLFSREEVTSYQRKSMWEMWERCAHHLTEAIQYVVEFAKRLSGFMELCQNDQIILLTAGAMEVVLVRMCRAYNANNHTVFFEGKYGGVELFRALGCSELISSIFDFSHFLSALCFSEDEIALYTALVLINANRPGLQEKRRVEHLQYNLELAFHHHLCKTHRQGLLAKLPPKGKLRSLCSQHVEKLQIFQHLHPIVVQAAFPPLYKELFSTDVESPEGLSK
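Luciferase reporter read in Schneider cells carrying Gal4-RORγ (mouse) and UAS-Photinus luciferase; cells given compound 1 h before 700 uM copper sulfate induction, then incubated 20 h at ambient temperature.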
SW480 rerep: induces DNA re-replication in SW480 colon adenocarcinoma cells. Potency, µM (series often up to 46.1 µM), for the others: at the highest dose re-replication activation, usual class: activators. AID 624297. SW480 DNA re-replication, Hoechst DNA content imaging, 48 h. 1.8% of 340,000 active; further: % of control where 0% means no effect; nearly all actives have a fitted effect of over 55% in size
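Treated cells incubate 48 hr (37 C, 5% CO2), are stained 40 min with Hoechst, and nuclear fluorescence is enumerated; a rise in nuclei with high DNA signal marks re-replication.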
MCF10A rereplic: DNA re-replication induction in MCF 10a cells; 2.9% of 350,000 active; AID 624296; MCF 10A DNA re-replication, Hoechst nuclear intensity, 48 h; Potency, µM (top dose mostly 46.1 µM), for inactives: top-dose activity, positive = re-replication, most hits filed as activators; further: % of control where 0% means no effect; nearly all actives have a fitted effect of over 50% in size
VP16 counter: counter-screen for ROR gamma inhibitors: Gal4-VP16 reporter; Drosophila S2 Gal4-VP16 UAS-luciferase, luminescence, 20 h; Potency, µM (highest dose often 53.6 µM), for the others: top-dose activity, negative = inhibition, actives largely listed as inhibitors; 3.5% of 310,000 active; AID 2546;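 further: Gal4-VP16 expression switched on by copper sulfate through the metallothionein promoter; on the % scale 0 is the no-effect control and ±100 the full control effect; nearly all actives have a fitted effect of over 50% in size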
An asterisk follows results filed as active; i = inactive; ? = inconclusive; . = no result shown; [ ] = another dose, or the depositor's remark. The call rests on the fitted dose curve; in most records, active means well fitted curve in the direction sought with a large enough effect; inconclusive means small, poorly fitted or top-dose-only effect, or another doubt; inactive means no such curve, though single readings can be large; an effect the other way counts as inactive or inconclusive. Potency means the concentration at half of the fitted maximal effect.

SMILES	KB-V1 MDR tox	KB-3-1 tox	RORg inh	SW480 rerep	MCF10A rereplic	VP16 counter
Cc1cc(C)n(-c2nc3ccccc3c(=O)n2OCC#N)n1	?	?	0.5µM*	16µM*	?	1µM*
CCNc1nc(SCCOc2ccc(C)cc2)nc(N(C)C)n1	?	?	-94%	9%	?	?
Cc1ccc(-c2nnc(OCc3cccnc3)c3ccccc23)cc1	16µM*	i	?	-5%	-4%	-20%
CC1CCCCN1S(=O)(=O)c1ccc(C(=O)Nc2nnc(-c3ccco3)o2)cc1 (centres undefined)	5.8µM*	?	0.71µM*	?	21%	0.63µM*
CCCC(=O)N1CCN(c2ccc(NC(=O)c3ccc(OCC)c([N+](=O)[O-])c3)cc2)CC1	12µM*	i	19%	-69%	-6%	7%
OCCC1CN(Cc2cnc(-c3cccc4ccccc34)nc2)CCN1C1CCCCC1 (centres undefined)	i	i	5%	1.8µM*	9%	8%
Cn1c(=O)c2c(-c3ccccc3)n3c(c2n(C)c1=O)C(c1cccc([N+](=O)[O-])c1)Nc1ccccc1-3 (centres undefined)	?	i	.	.	.	.
CN(C)CCCN(C(=O)CCc1ccccc1)c1nc2ccc(Br)cc2s1	23µM*	?	?	0%	?	?
C=Cc1ccc(CN2C(=O)N(c3ccc(CC)cc3)S(=O)(=O)c3ccccc32)cc1	i	?	.	.	.	.
CCOc1ccc(-c2c(C(=O)N/N=C/c3c[nH]c4ccccc34)nnn2-c2nonc2N)cc1	i	i	?	-1%	2%	3.2µM*
COc1ccc(CNC(=O)COc2ccc(C(=O)c3ccc(F)cc3)cc2)cc1	?	?	8%	?	1.2µM*	0%
C=CCC(O)[C@H](Cc1cnc2ccccc2c1)[C@H](/C=C/CCCC)c1ccccc1 (some centres undefined)	.	.	1%	.	.	-2%
Cc1ccc(C(=O)CC(SCC(=O)O)c2ccc([N+](=O)[O-])cc2)cc1 (centres undefined)	i	i	-11%	?	18µM*	-3%
FC(F)Oc1ccc(NC(=S)NC23CC4CC(CC(C4)C2)C3)cc1	16µM*	23µM*	0.79µM*	27%	7%	7.1µM*
CCCCCCSc1ccc([C@@H]2[C@H]3C(=O)N(CC)C(=O)[C@H]3[C@]3(C(=O)OC)CCCN23)cc1	i	i	.	-19%	?	.
COc1ccc(C(=O)N(Cc2ccc(C(C)C)cc2)C2CCS(=O)(=O)C2)cc1 (centres undefined)	i	i	.	.	.	.
O=C(c1ccc(S(=O)(=O)N2CCCCCC2)cc1)N1CCN(Cc2ccccc2)CC1	?	i	.	-21%	28%	.
NC(=S)NN=C1c2cc(Cl)ccc2-c2c1cc(Cl)cc2[N+](=O)[O-]	15µM*	6.5µM*	.	?	20%	.
COc1cc(C(=O)c2ccc3c(c2)OCO3)cc(OC)c1OC	3.3µM*	4.6µM*	.	2.1µM*	?	.
OCC1CCCN(C(=S)Nc2ccc(Nc3ccccc3)cc2)C1 (centres undefined)	i	i	7.1µM*	?	?	7.9µM*
COc1ccc(NS(=O)(=O)c2ccc(Cl)c(NC(=O)c3ccccc3F)c2)cc1	.	.	.	13%	0%	.
CCCCCn1c(SCC(=O)OCC)nc2cc(C(=O)NCc3ccco3)ccc2c1=O	21µM*	i	-12%	-7%	9%	-11%
COc1ccc(NC(=O)CN2C(=O)C3(SCC(=O)N3c3cccc(OC)c3)c3ccccc32)cc1 (centres undefined)	i	i	.	.	.	.
O=C(CN1CCN(c2ccc(Cl)cc2)CC1)Nc1ccc(F)cc1	21µM*	?	-17%	-1%	2%	-9%
C=CCc1ccccc1OCCSc1nc(-c2ccccc2F)nc2cc(=O)[nH]n12	i	i	.	.	.	.
SMILES	KB-V1 MDR tox	KB-3-1 tox	RORg inh	SW480 rerep	MCF10A rereplic	VP16 counter
C=C(C)COc1ccc(-c2[nH]ncc2-c2ccc(OC)c(OC)c2)c(O)c1	1.3µM*	1.6µM*	1.8µM*	2.9µM*	5.2µM*	2.5µM*
Fc1ccc(NC(=S)N/N=C/c2cccc(Br)c2)c(F)c1	?	i	0.71µM*	-1%	8%	2.5µM*
Cn1cnc2c(=O)oc3ccc(S(=O)(=O)Nc4ccc(F)cc4)cc3c21	?	i	.	.	.	.
Cc1cccc(C(=O)NC(=S)Nc2ccccc2C(F)(F)F)c1	?	i	4.5µM*	.	6%	5.6µM*
COc1cccc2c1C(=O)c1c(O)c3c(c(O)c1C2=O)C[C@@](O)(C(=O)CO)C[C@@H]3OC1C[C@@H](N)[C@H](O)[C@H](C)O1 (some centres undefined)	.	.	2.5µM*	.	.	?
Cc1ccc(NC(=O)c2cccc(S(=O)(=O)N3CCN(c4ccccc4)CC3)c2)nc1	?	?	.	-113%	10%	.
CCn1c(SCc2ccccc2C)nc(=O)c2c(C(=O)OC)cc(C3CC3)nc21	i	i	.	.	.	.
CCN(c1ccc(OC)cc1)S(=O)(=O)N1CCCC(C(=O)NCc2ccc(OC(C)C)cc2)C1 (centres undefined)	?	i	.	.	.	.
O=c1[nH]nc(Br)c(=O)n1C(c1ccccc1)c1ccccc1	23µM*	?	.	2%	0%	.
CCCn1c(-c2ccccc2)cc(SC)c(C#N)c1=O	i	i	9%	5.8µM*	5%	10%
Cc1ccc(S(=O)(=O)N2[C@H](CC(=O)c3cccc4ccccc34)OC[C@@H]2C)cc1	?	i	.	.	.	.
Nc1nc2nc(-c3ccc(Cl)cc3)cc(C(F)(F)F)n2n1	i	i	-3%	13µM*	?	9%
CCCN1Cc2cccc(C(=O)Nc3ccc(C(C)=O)cc3)c2C1=O	?	i	.	.	.	.
CN(Cc1ccccc1)C(=O)c1ccc(CSc2nc3cccnc3n2Cc2ccccc2)cc1	i	i	.	.	.	.
Cc1c(C)c2c(cc(C)c3c(-c4ccccc4)coc32)oc1=O	i	i	.	.	.	.
COc1cccc(/C=C/C2=CC3(C)CC2(C)C(c2cccc(OC)c2)CC3=O)c1 (centres undefined)	.	.	2%[10 µM]	.	.	5%[10 µM]
CCCCNC(=S)NNC(=O)c1csc2c1CCC(C)C2 (centres undefined)	i	i	?	3%	5%	-19%
COc1cccc(CN(C(=O)Cc2c[nH]c3ccccc23)C(C(=O)NC2CCCCC2)c2ccc(C)o2)c1 (centres undefined)	21µM*	?	-1%	?	6%	-8%
COc1ccc2c(c1)CC(NC(=O)Nc1ccc(NC(C)=O)cc1)CO2 (centres undefined)	i	i	.	.	.	.
O=C(CSC1=Nc2ccccc2N=C(c2ccc(F)cc2)C1)Nc1cc(F)ccc1F	?	i	.	.	.	.

Bioassay records as filed in PubChem BioAssay.
